This is part of a sample that, as a whole, favours compounds with a hit. Of some 83,000 tested, about 20% had one in any assay.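 Single-dose data. Exposure time 48 hours. Values below 10 considered active.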 A number with no mark means an inactive call. The source made the active and inactive calls.
What was measured:
Assay in all cases: NCI-60 one-dose screen, 48 h (100 = growth as untreated, 0 = no growth, -100 = all killed)
Settings in all cases: 10 µM unless noted
NCI-H226 lung = test system: NCI-H226 lung
NCI-H322M lung = test system: NCI-H322M lung
HOP-62 NSCLC = test system: HOP-62 NSCLC
NCI-H460 lung = test system: NCI-H460 lung
HOP-92 NSCLC = test system: HOP-92 NSCLC
NCI-H522 lung = test system: NCI-H522 lung
A549/ATCC NSCLC = test system: A549/ATCC NSCLC
786-0 renal = test system: 786-0 renal
COLO 205 colon = test system: COLO 205 colon
DU-145 prostate = test system: DU-145 prostate
K-562 leukemia = test system: K-562 leukemia
MALME-3M melanoma = test system: MALME-3M melanoma
MDA-MB-231 breast = test system: MDA-MB-231 breast
RXF 393 renal = test system: RXF 393 renal
SF-268 CNS = test system: SF-268 CNS
SF-295 CNS = test system: SF-295 CNS
SF-539 CNS = test system: SF-539 CNS
UACC-257 melanoma = test system: UACC-257 melanoma
M14 melanoma = test system: M14 melanoma

SMILES	growth (NCI-H226 lung) [%]	growth (NCI-H322M lung)	growth (HOP-62 NSCLC)	growth (NCI-H460 lung)	growth (HOP-92 NSCLC)	growth (NCI-H522 lung)	growth (A549/ATCC NSCLC)	growth (786-0 renal)	growth (COLO 205 colon)	growth (DU-145 prostate)	growth (K-562 leukemia)	growth (MALME-3M melanoma)	growth (MDA-MB-231 breast)	growth (RXF 393 renal)	growth (SF-268 CNS)	growth (SF-295 CNS)	growth (SF-539 CNS)	growth (UACC-257 melanoma)	growth (M14 melanoma)
Cc1nnc(-n2c(O)cc(=O)n(-c3ccccc3)c2=S)nc1/C=C/c1ccc(N(C)C)cc1	61.2	50.5%	39.2%	62.4%	43.7%	19.2%	51.2%	49.5%	39.7%	73.7%	30.1%	63.3%	45.6%	83.3%	78.4%	62%	66%	35.3%	49.8%
O=C(Nc1cccnc1Nc1ccc(F)cc1)c1cn(Cc2cccc(Oc3ccccc3)c2)nn1	76.6	78.9%	84.7%	80.4%	84.8%	64.7%	61%	79.2%	91.6%	84.5%	18.8%	60.9%	61.1%	74.2%	54.8%	67.7%	63.7%	87.4%	37.1%
Oc1c(Cl)cc(Cl)c2ccc(Cn3cc(-c4ccc(C(F)(F)F)cc4)nn3)nc12	84.2	96%	99.5%	98.8%	40.5%	-30.1% (active)	96.1%	95.1%	83%	48.9%	4.56% (active)	45.5%	86.7%	5.98% (active)	83.9%	104%	69.4%	58.1%	55.5%
CCSc1nc(NC)c2cc(-c3ccc(C(F)(F)F)cc3)ccc2n1	93.3	97.8%	101%	103%	97.6%	93.7%	100%	102%	–	105%	105%	96.9%	90.3%	90.5%	103%	102%	103%	106%	96.5%
Cc1noc(C)c1C(=O)OCc1coc2ccccc2c1=O	84.9	96.2%	87.5%	83.8%	27.4%	-15.4% (active)	89.5%	55.4%	66.6%	27.8%	36.5%	51.4%	61.2%	76.5%	79.8%	104%	68.5%	72.2%	69.1%
Cc1nc(N2CCOCC2)sc1S(N)(=O)=O	84.5	94%	94.5%	102%	88.2%	92.8%	101%	101%	104%	105%	110%	96%	101%	103%	94%	94.1%	98%	97.4%	103%
Cc1ccccc1Cn1cnc2ccc(-c3cc(NC(=O)c4ccc(NC5CCN(C)CC5)cc4)n[nH]3)cc21	68	83.5%	72.3%	91.9%	92.4%	57.2%	84.5%	85%	70.8%	90.8%	15.8%	31.6%	61.3%	4.62% (active)	69.2%	89.9%	27.4%	81%	82.9%
CC1(c2ccccc2O)NN=C(/N=C/c2cccc([N+](=O)[O-])c2)N1C(Cc1c[nH]c2ccccc12)C(=O)O (stereo not drawn)	82.1	97.6%	65.8%	102%	–	70.2%	103%	99.5%	84%	114%	89.8%	94.1%	80.5%	90.9%	95.7%	107%	99.4%	90.6%	92%
N=C(N)c1ccc(-c2ccc(-c3ccc(F)cc3)o2)o1	69.7	42.4%	38.1%	-13.7% (active)	16.2%	37.4%	1.43% (active)	15.4%	-76.5% (active)	28.7%	-28.5% (active)	41.6%	8.5% (active)	39.6%	30%	31.4%	21.9%	57.7%	-54.1% (active)
Nc1ncnc2c1N=C(c1ccc3c(c1)OCO3)CC(c1ccc([N+](=O)[O-])cc1)N2 (stereo not drawn)	83	90.5%	66.9%	96.2%	41.9%	95.3%	58.7%	51.8%	–	96.8%	96.5%	108%	55.9%	50.4%	86.2%	296%	86.8%	77.8%	92.2%
c1cnc2[nH]cc(-c3csc(-c4cn(CCCN5CCOCC5)c5ccccc45)n3)c2c1	61.5	80.2%	48.7%	45.4%	12%	56.9%	54.4%	28.4%	31.2%	82%	1.22% (active)	61.1%	27.1%	24.9%	52.3%	16.7%	52.9%	85%	–
CC(C)OC(=O)c1ccc2[nH]c(O)c(C(=Nc3ccc(N(C)C(=O)CN4CCN(C)CC4)cc3)c3ccccc3)c2c1	20.1	-6.59% (active)	-68.8% (active)	-57.9% (active)	1.36% (active)	-60.6% (active)	-46.7% (active)	-92.4% (active)	-59.4% (active)	-23% (active)	-15.2% (active)	-85% (active)	-71.4% (active)	-96.8% (active)	-32.7% (active)	-26.9% (active)	-95.6% (active)	-64.9% (active)	-85.1% (active)
C#CCOc1cccc(Nc2ncnc3c(NC(=O)C=C)cccc23)c1	52	54.9%	39%	–	9.26% (active)	-5.23% (active)	27.5%	14%	26.3%	-1.57% (active)	5% (active)	31.3%	26.3%	-3.19% (active)	20.7%	53.6%	5.67% (active)	33%	19.9%
O=C1Nc2ccccc2/C1=C\c1nc(-c2ccccc2)n2ccccc12	91	92%	92.9%	94.4%	121%	77.7%	–	99.4%	110%	86.4%	77.2%	119%	60.6%	78%	93.9%	97.6%	101%	124%	79.8%
COc1ccc(C(=O)Nc2cccc(C3CC(=O)c4c(cc(OC)c(OC)c4OC)O3)c2)cc1 (stereo not drawn)	25	37.8%	14.1%	4.37% (active)	34.3%	-37.1% (active)	28.5%	13.8%	-5% (active)	2.98% (active)	7.66% (active)	31.4%	41.9%	-8.37% (active)	46.6%	9.55% (active)	-29.7% (active)	46.2%	-23.9% (active)
Cc1cc2c(O)c(-c3cccc(Cl)c3)c3sc(=O)oc3c2cc1C	42.9	59.8%	76.7%	24.9%	-31.3% (active)	12.7%	69.1%	78.8%	115%	48.1%	17.2%	58.4%	53.9%	63.5%	48.7%	66%	54.3%	39.6%	51.9%
